Experimental findings from PubChem BioAssay (EPA / NIEHS) are described below.

Structures are written as SMILES. Where “and” joins values, the source holds several entries; their conditions need not be identical. Equal entries are not always repeated. Some structures have more than one record in an assay (separate samples or runs), and their calls can disagree. Calls of active or inactive are those of the source. How the source made its calls: active means hit-call score of the fitted dose curve at least 0.9, where 1 is the maximum; inactive means score below 0.9.

Sequence of Paired box protein Pax-6 (Homo sapiens) (P26367 whole entry, looked up): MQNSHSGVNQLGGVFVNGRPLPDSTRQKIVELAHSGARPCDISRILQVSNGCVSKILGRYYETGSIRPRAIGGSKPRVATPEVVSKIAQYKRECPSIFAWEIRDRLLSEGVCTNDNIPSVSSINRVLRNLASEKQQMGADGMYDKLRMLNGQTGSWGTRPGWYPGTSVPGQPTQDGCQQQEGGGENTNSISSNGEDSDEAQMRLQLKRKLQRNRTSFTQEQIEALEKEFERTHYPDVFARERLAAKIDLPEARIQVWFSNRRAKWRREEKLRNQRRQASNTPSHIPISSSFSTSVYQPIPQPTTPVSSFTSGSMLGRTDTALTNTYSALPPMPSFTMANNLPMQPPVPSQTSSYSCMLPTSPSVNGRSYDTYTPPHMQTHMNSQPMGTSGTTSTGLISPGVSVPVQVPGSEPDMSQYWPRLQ

The target in this test is Paired box protein Pax-6 (Homo sapiens) (UniProt P26367). Briefly: ATG_Pax6_CIS: Attagene CIS-FACTORIAL HepG2 Assay for human Paired Box 6 (PAX6) (AID 2282956). Conditions: HepG2 CIS-FACTORIAL PAX6 reporter transcription, RNA readout; actives raise or lower the signal. The protocol:
ATG_CIS is a cell-based, multiplexed-readout assay that uses HepG2, a human liver cell line, with measurements taken at 24 hours after chemical dosing in a 24-well plate.ATG_Pax6_CIS is one of 52 assay component(s) measured or calculated from the ATG_CIS assay. It is designed to make measurements of mRNA induction, a form of inducible reporter, as detected with fluorescence intensity signals by Reverse transcription polymerase chain reaction (RT-PCR) and Capillary electrophoresis technology.Data from the assay component ATG_Pax6_CIS was analyzed into 1 assay endpoint. This assay endpoint, ATG_Pax6_CIS, was analyzed with bidirectional fitting relative to DMSO as the negative control and baseline of activity. Using a type of inducible reporter, measures of mRNA for gain or loss-of-signal activity can be used to understand the reporter gene at the transcription factor-level as they relate to the gene PAX6. Furthermore, this assay endpoint can be referred to as a primary readout, because this assay has produced multiple assay endpoints where this one serves a reporter gene function. To generalize the intended target to other relatable targets, this assay endpoint is annotated to the dna binding intended target family, where the subfamily is paired box protein.
Human liver HepG2 cells are transiently transfected with multiple reporter transcription units (MRTUs) in 6-well plates using FuGene 6 reagent (Roche; 3 ml FuGene/1 mg DNA). The MRTU constructs are regulated by a cis-regulating element (promoter). […] A major difference between the CIS and TRANS system is that in CIS activities of endogenous TFs are measured, whereas the TRANS assay evaluates changes in activities of exogenous, chimeric NR-Gal4 proteins. […] At the end of 24 hour incubation, total RNA was isolated using TriZol reagent (Invitrogen). The isolated RNA is then reverse-transcribed using oligo(dT) primer and Mo-MLV reverse transcriptase (Invitrogen) with DNAse I (Ambion) treatment for 30 min. The one-tenth of the produced cDNA was amplified by PCR using Taq DNA polymerase (Invitrogen) and two reporter sequence-specific primers. The PCR products were fluorescently labeled by primer extension with 6-arboxyfluorescein (6-FAM) 5'-labeled reporter sequence-specific primer (2 min at 95 C, 20 s at 68 C and 10 min at 72 C) and these products were digested with 5U of HpaI (New England Biolabs) for 2h at 37 C. The fragments were purified using Qiaquick PCR columns (Qiagen), analyzed on an ABI 3130xL genetic analyzer (Applied Biosystems) with peak positions identified by using a set of X-rhodamine (ROX)-labeled MapMarker1000 molecular weight standards (BioVentures). The raw capillary electrophoresis data was processed using Attagraph software (Attagene).
Turning to `CC[N+](CC)(CC)Cc1ccccc1`, the outcome was inactive.
As for `c1ccc(CNc2ncnc3c2ncn3C2CCCCO2)cc1` (stereo not given), the result was inactive.
`CCCCCCCCCCCCOC(=O)c1cc(O)c(O)c(O)c1`: the molecule was classed as inactive.
With `C/C=C/C(=O)C1=C(C)CCCC1(C)C`, the AC50 is 39.7 µM (active).
Turning to `CCCCCCCCC(C)=O`, the molecule was called inactive.
The same measure, in the same setting: next, `COC1=CC(=O)C[C@@H](C)[C@]12Oc1c(Cl)c(OC)cc(OC)c1C2=O`: “inactive”; `CC1=NN(c2ccccc2)C(=O)C1`: “inactive”.
Same read-out and setting: next, `C=CC(=O)OCCC(F)(F)C(F)(F)C(F)(F)C(F)(F)C(F)(F)C(F)(F)C(F)(F)C(F)(F)F`: “inactive”.
`CC(C)c1c(C(=O)Nc2ccccc2)c(-c2ccccc2)c(-c2ccc(F)cc2)n1CC[C@@H](O)C[C@@H](O)CC(=O)O`: the AC50 is 94.5 µM (active) and the call was inactive.
As to `OCC(F)(F)C(F)(F)C(F)(F)C(F)(F)C(F)(F)C(F)(F)C(F)(F)C(F)(F)C(F)(F)C(F)(F)C(F)(F)F`, the molecule was classed as inactive.
The same measure, in the same setting: the result for `CNNCc1ccc(C(=O)NC(C)C)cc1` reads “inactive”; that for `COc1cc(OC)nc(NC(=O)NS(=O)(=O)Nc2ccccc2C(=O)N(C)C)n1`, “inactive”.
The same measure, in the same setting: the result for `O=C1c2ccc(O)c(O)c2C(=O)c2c(O)ccc(O)c21` reads “inactive”; that for `Clc1ccc2c(Cl)ccnc2c1`, “inactive”; that for `CC1CNCC(C)O1` (stereo not given), “inactive”.
Consider `NS(=O)(=O)O`, for which the molecule was called inactive.
Take `Cc1cc(C(=C2C=CC(=Nc3ccc(S(=O)(=O)O)cc3)C=C2)c2ccc(Nc3ccc(S(=O)(=O)O)cc3)cc2)cc(S(=O)(=O)O)c1N`: the molecule was classed as inactive.
On to `O=C1c2ccccc2C(=O)c2c(O)c(O)cc(O)c21`, for which the call was inactive.
Consider `OCCN1CN(CCO)CN(CCO)C1`, for which the half-maximal activity concentration (AC50) is 173 µM (active).
Turning to `FC(F)(F)C1(F)C(F)(F)C(F)(F)C(F)(F)C(F)(C(F)(F)F)C1(F)F` (stereo not given), the result was inactive.
Same read-out and setting: the result for `C=CC(=C)CC/C=C(\C)CCC=C(C)C` reads “inactive”; that for `Cc1ccc(C(=O)c2ccccc2)cc1`, “inactive”.
Same read-out and setting: next, `C=Cc1ccc(O)c(OC)c1`: “inactive”.
As for `CCCCCCOC(=O)c1ccc(O)cc1`, the AC50 is 53.7 µM (active).
`O=C(F)C(F)(F)C(F)(F)C(F)(F)C(F)F`: the molecule was classed as inactive.
Same read-out and setting: next, `O=C(Nc1cccc([N+](=O)[O-])c1)c1cc2ccccc2cc1O`: “inactive”; `O=C(NO)c1ccccc1`: “inactive”.
Regarding `C=CC(=O)OCCC(F)(F)C(F)(F)C(F)(F)C(F)(F)C(F)(F)C(F)(F)F`, the result was inactive.
On the same count and under the same terms, the result for `COc1ccc(C#N)cc1` reads “inactive”; that for `CC(C)(C)C1CCCCC1O` (stereo not given), “inactive”.
As to `CC(C)(C)c1ccc(O)c(O)c1`, the outcome was inactive; the AC50 was 99.1 µM (active) and 57.3 µM (active).
In the case of `C[C@]12CC[C@@H]3c4ccc(O)cc4CC[C@H]3[C@@H]1C[C@@H](O)[C@@H]2O`, the molecule was classed as inactive.
For the molecule `C=CCOCC(CO)(CO)CO`, the result was inactive.
Same read-out and setting: next, `CCOCCOCC`: “inactive”.
Consider `CCCCc1ccc2ccccc2c1S(=O)(=O)O`, for which the outcome was inactive.
Turning to `c1cc2cccc3c4cccc5cccc(c(c1)c23)c54`, the result was inactive.
Consider `CCO[Si](C)(C)OCC`, for which the molecule was called inactive.
Still for that read-out and setting: next, `CCOC(C)=O`: “inactive”.
